Where “and” joins values, the source holds several entries; their conditions need not be identical. Equal values may be shown once. Out of some 5,500 compounds screened, about 2,000 (36%) were called active. Roughly 18% stayed inconclusive and do not appear here. Cut-off read from the data, not from the text of the source: active = normalized growth mostly below about 0.91 (no sharp cut-off); inconclusive = no clear call, values can overlap the other calls; inactive = mostly above about 0.92. The list shows a part of the results.
Assay: chemical genetic growth profiling, strain panel (AID 1159580);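 note: tested at 20 µM; growth read once vehicle control cultures reached saturation at 30 °C; 1 = growth at the plate median or of vehicle wells; lower values mean less growth of the strain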
Details: S. cerevisiae deletion strains, growth OD

Measured: normalized growth

COc1ccc(CC(=O)c2ccc(O)cc2O)cc1
inactive: locus YAL021C, strain ccr4, hits give low values 0.998 | locus YAL026C, strain drs2, hits give low values 0.954 | locus YAL030W, strain snc1, hits give low values 0.985 | locus YBL061C, strain skt5, hits give low values 0.986 | locus YBR009C, strain hhf1, hits give low values 0.937 | locus YBR021W, strain FUR4, hits give low values 0.894 | locus YBR023C, strain chs3, hits give low values 0.958 | locus YBR171W, strain sec66, hits give low values 0.973 | locus YBR229C, strain ROT2, hits give low values 0.969 | locus YBR231C, strain swc5, hits give low values 0.989 | locus YBR279W, strain paf1, hits give low values 0.99 | locus YCL011C, strain gbp2, hits give low values 0.973 | locus YCL016C, strain dcc1, hits give low values 0.961 | locus YCL029C, strain bik1, hits give low values 0.953 | locus YCL061C, strain MRC1, hits give low values 0.965 | locus YCL069W, strain vba3, hits give low values 0.982 | locus YCR088W, strain abp1, hits give low values 0.988 | locus YDL005C, strain med2, hits give low values 1.01 | locus YDL035C, strain GPR1, hits give low values 0.94 | locus YDL040C, strain nat1, hits give low values 0.977 | locus YDL074C, strain BRE1, hits give low values 0.848 | locus YDL101C, strain DUN1, hits give low values 0.969 | locus YDL185W, strain tfp1, hits give low values 0.983 | locus YDR001C, strain nth1, hits give low values 0.992 | locus YDR069C, strain doa4, hits give low values 1 | locus YDR101C, strain arx1, hits give low values 0.956 | locus YDR159W, strain sac3, hits give low values 0.96 | locus YDR162C, strain NBP2, hits give low values 0.872 | locus YDR297W, strain sur2, hits give low values 0.988 | locus YDR334W, strain swr1, hits give low values 0.991 | locus YDR335W, strain msn5, hits give low values 0.975 | locus YDR388W, hits give low values 0.963 | locus YDR502C, strain sam2, hits give low values 0.924 | locus YEL003W, strain gim4, hits give low values 0.969 | locus YEL037C, strain rad23, hits give low values 0.997 | locus YEL061C, strain CIN8 (second series), hits give low values 0.994 | locus YER015W, strain faa2, hits give low values 0.971 | locus YER016W, strain bim1, hits give low values 0.996 | locus YER110C, hits give low values 0.975 | locus YER111C, strain swi4, hits give low values 0.998 | locus YER155C, strain BEM2, hits give low values 0.956 | locus YER167W, strain BCK2, hits give low values 0.962 | locus YFR010W, strain ubp6, hits give low values 1.01 | locus YGL078C, strain dbp3, hits give low values 0.983 | locus YGL167C, strain pmr1, hits give low values 0.984 | locus YGL173C, strain kem1, hits give low values 0.979 | locus YGL227W, strain vid30, hits give low values 0.997 | locus YGL240W, strain doc1, hits give low values 0.925 | locus YGL248W, strain PDE1, hits give low values 0.922 | locus YGL253W, strain hxk2, hits give low values 0.982 | locus YGR135W, strain pre9, hits give low values 0.934 | locus YGR252W, strain gcn5, hits give low values 0.841 | locus YHR013C, strain ard1, hits give low values 0.963 | locus YHR027C, strain rpn1, hits give low values 0.987 | locus YHR030C, strain SLT2, hits give low values 0.953 and 0.949 | locus YHR079C, strain IRE1 (second series), hits give low values 0.978 | locus YHR079C, strain IRE1, hits give low values 0.959 | locus YHR094C, strain hxt1, hits give low values 0.982 | locus YHR129C, strain ARP1, hits give low values 0.968 | locus YHR142W, strain chs7, hits give low values 0.925 | locus YHR200W, strain rpn10, hits give low values 0.956 | locus YIL066C, strain RNR3, hits give low values 0.953 | locus YIL073C, strain SPO22, hits give low values 0.866 | locus YIL125W, strain kgd1, hits give low values 1 | locus YIR030C, strain dcg1, hits give low values 0.972 | locus YJL092W, strain hpr5, hits give low values 0.987 | locus YJL095W, strain BCK1 (second series), hits give low values 0.981 | locus YJL095W, strain BCK1, hits give low values 0.812 and 0.951 | locus YJL115W, strain asf1, hits give low values 1.01 | locus YJL129C, strain trk1, hits give low values 0.931 | locus YJL134W, strain LCB3, hits give low values 0.981 | locus YJL154C, strain vps35, hits give low values 0.992 | locus YJL164C, strain tpk1, hits give low values 0.952 | locus YJL166W, strain qcr8, hits give low values 0.944 | locus YJL168C, strain set2, hits give low values 0.972 | locus YJL187C, strain SWE1 (second series), hits give low values 0.958 | locus YJL187C, strain SWE1, hits give low values 0.987 | locus YJR066W, strain TOR1, hits give low values 0.93 | locus YKL009W, strain mrt4, hits give low values 0.956
active: locus YDL192W, strain arf1, hits give low values 0.865 | locus YDR137W, strain rgp1, hits give low values 0.733 | locus YDR195W, strain ref2 1.19 [resistant] | locus YDR318W, strain mcm21, hits give low values 0.912 | locus YDR392W, strain spt3, hits give low values 0.455 | locus YER155C, strain BEM2 (second series), hits give low values 0.768 | locus YGL086W, strain mad1, hits give low values 0.928

— PubChem BioAssay AID1159580 (chemical genetic matrix, 2015)
